Inhibition data for 94 compounds are collected here from PubChem BioAssay AID1578 (Sanford-Burnham Center for Chemical Genomics, 2009).

About 3,000 (1%) of roughly 290,000 compounds were called active. Only a selection was taken, and actives are over-represented in it overall. Unmarked numbers belong to inactive results. No stated cut-off is given here; in the data, active means inhibition mostly above about 36% (no sharp cut-off); inactive means mostly below about 34%.

This experiment is described as follows: NOD1 signaling inhibitors, primary screen, cell-based, luminescence, uHTS (AID 1578).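 Further: HEK-293T reporter cells stimulated with the NOD1 agonist gamma-tri-DAP.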 Particulars: NOD1-driven NF-kB luciferase reporter cells, at 4 µM, active compounds read high.
As usually defined, the inhibition is the change of the read-out against control, counted positive when it falls. On to `CC(=O)c1c(C)oc2c1C(=O)c1ccccc1C2=O`, for which the inhibition was 79.5% (active).
With `C=CCC1(CC=C)CCCN1C(=O)c1cc(COc2cccc(OC)c2)on1` the figure was 0.2%; with `Cc1ccc(OCCCn2cc(C#N)c3ccccc32)cc1`, 26.6%; with `O=C(O)CN1C(=O)CSc2ccccc21`, 14.5%.
Regarding `CCCCCCCN1C2=NCCN2c2ccccc21`, the inhibition is 35.9% (active).
With `CCC(C)[C@H](NC(=O)N1CCn2c1nc1ccccc12)C(=O)NCc1ccccc1` (some centres undefined) the figure was -0.4%; with `CCN1C=C(Cc2cccs2)C2=C(C1)C(c1cccs1)C(C#N)=C(N)O2` (centres undefined), 30.4%; with `Cc1cccc(Nc2ncnc3ccc(Br)cc23)c1`, 42.4%.
With `CCOc1ccc(OCC)c(S(=O)(=O)n2cc(C)nc2CC)c1` the figure was -17.2%.
With `COc1ccc(NC(=O)Nc2cccc3ccccc23)cc1S(N)(=O)=O` the figure was 25.8%.
For `CC(NC(=O)c1cc(COc2ccc3ncccc3c2)on1)c1ccc(F)cc1` (centres undefined), the inhibition is 7.2%.
In the case of `Oc1[nH]c(=S)sc1/C=C1\C(c2ccccc2)=Nc2ccccc21`, the inhibition is 72.5% (active).
With `O=C(CSc1n[nH]c(-c2ccccc2)n1)Nc1ccc(F)cc1F` the figure was -6.2%.
Turning to `CC(Cl)C(=O)c1c[nH]c2ccccc12` (centres undefined), the inhibition is -10.4%.
With `CCOC(=O)c1ccc(Cl)c(NC(=O)c2ccc(-c3ccccc3)cc2)c1` the figure was 104% (active); with `CCOC(=O)N1CCN(C(=O)CSCC(=O)Nc2nc(-c3ccccc3)cs2)CC1`, -14%.
With `O=c1cc(N2CCN(c3ccccc3)CC2)[nH]c(=O)n1-c1ccccc1` the figure was -19.3%; with `CC(C)c1cc(NC(=O)CCl)on1`, 41.7% (active).
With `O=C(Nc1nc2cc3c(cc2s1)OCCO3)c1ccc([N+](=O)[O-])o1` the figure was -22.1%; with `COc1ccc(OC)c2c1sc(=NC(=O)c1cccc(N3C(=O)CCC3=O)c1)n2C`, -1.9%; with `CCn1cc(C(=O)NCc2cccc(F)c2)c(=O)c2cc(F)c(N3CCN(C(=O)c4ccco4)CC3)cc21`, 0.3%.
On to `Cc1cc(CNC(=O)Cn2cc([N+](=O)[O-])cn2)c2ccccc2n1`, for which the inhibition is -28.9%.
With `CCCC[C@@H]1CNC(=S)N1CCc1cccc(F)c1` the figure was -29.2%.
With `Cc1cccc(-n2ncc3c2CCCC3NC(=O)c2ccc[n+]([O-])c2)c1C` (centres undefined) the figure was -3.9%; with `COc1ccc(C(=O)N2CCN(c3nc4ccccc4o3)CC2)cc1OC`, 19.2%.
In the case of `CC(Cc1ccccc1)C(=O)NCc1ccncc1` (centres undefined), the inhibition was -26.7%.
With `O=C1C=C(c2cccs2)C[C@H](c2ccccc2)[C@H]1n1nnc([N+](=O)[O-])n1` the figure was 42.1%; with `COc1cc2c(=O)n(CCC(=O)NCC3CCCO3)c(=O)n(CC(=O)Nc3ccc(C)c(C)c3)c2cc1OC` (centres undefined), -11.3%.
Consider `Cc1cc(=O)c2ccc(C(F)(F)F)cc2[nH]1`, for which the inhibition was -14.1%.
For the compound `C#CCSc1ncc(S(=O)(=O)c2ccccc2)c(=O)[nH]1`, the inhibition is 7.6%.
Take `CCC(=O)Nc1cccc2c1C(=O)N(C)C2=O`: the inhibition is 83.2% (active).
With `O=C(O)CCN1C(=O)c2ccc(Oc3ccc([N+](=O)[O-])cc3)cc2C1=O` the figure was -1.1%; with `Cc1cc(C)cc(NC(=S)N2CCN(S(=O)(=O)c3ccccc3)CC2)c1`, -17.6%.
Take `COc1ccc(-c2nn(-c3ccccc3)cc2C(=O)O)cc1`: the inhibition is 18.9%.
As for `CSc1ccccc1C(=O)Nc1ccc2c(c1)CCC2`, the inhibition is -1%.
In the case of `COc1ccc(NC(=O)c2ccccn2)cc1S(=O)(=O)N1CCOCC1`, the inhibition is -33.7%.
As to `O=C(c1ccc(Cl)cc1)C1CCCN(Cc2ccc(Oc3ncccn3)cc2)C1` (centres undefined), the inhibition was 19.6%.
Turning to `CCOc1ccc(CN(C)C(=O)CCl)cc1`, the inhibition was 10.8%.
As for `Cc1ccc(C(=O)N/N=C(/CC(=O)c2cccs2)C(F)(F)F)cc1`, the inhibition is 70% (active).
For the compound `Cc1ccc(CNC(=O)CNS(=O)(=O)c2cccc3nsnc23)cc1`, the inhibition is -18.7%.
In the case of `Cc1noc(-c2ccc(Cl)cc2)c1C(=O)O/N=C(\N)c1ccc(C(C)(C)C)cc1`, the inhibition is 84% (active).
With `CN(C(=O)COC(=O)/C=C/c1ccc(C(F)(F)F)cc1)C1CCS(=O)(=O)C1` (centres undefined) the figure was -16.9%.
As to `CN1C(=O)C(C)(C)c2cc(S(=O)(=O)NCCc3ccc(Cl)cc3)ccc21`, the inhibition was -14.4%.
With `Cc1cc(C)n2nc(SCc3cccc(S(=O)(=O)N(C)C)c3)nc2n1` the figure was 7.2%; with `CC1OC2(C)OC(=N)C1(C#N)C(C#N)(C#N)C2c1ccccc1` (centres undefined), -6.3%.
With `Cc1[nH]n2c(=O)cc(C(C)C)nc2c1-c1ccccc1` the figure was -8.4%; with `CN(c1ccc(C(=O)NCCC2=CCCCC2)cc1)S(C)(=O)=O`, 68.1% (active); with `Cc1ccc(NS(=O)(=O)c2cc(NC(=O)c3cc(=O)[nH]c(=O)[nH]3)ccc2Cl)c(C)c1`, 12.4%.
Regarding `O=C(NCCCN1CCOCC1)c1cccc(S(=O)(=O)Nc2cc(Cl)ccc2Cl)c1`, the inhibition was -34.3%.
With `COc1ccc(-c2cn[nH]c2-c2ccc(OCc3ccc([N+](=O)[O-])cc3)cc2O)cc1OC` the figure was 34.4%; with `Nc1nc(Nc2ccccc2)nc2ccccc12`, -85.2%.
With `Oc1c(Cl)cc(Cl)c(Cl)c1Cc1c(O)c(Cl)cc(Cl)c1Cl` the figure was 85.9% (active).
With `CC(C)C(=O)Nc1ccc(Cl)cc1-c1nc2ccccc2[nH]c1=O` the figure was 34.6%; with `CCN1CCN(Cc2ccc(NC(=O)c3ccc(C)c(NC(=O)c4ccc5n[nH]nc5c4)c3)cc2C(F)(F)F)CC1`, -1.3%.
On to `CC1=NN(c2nc(-c3ccccc3)cs2)C(=O)C1`, for which the inhibition was 3.7%.
With `O=C(Nc1nc2ccc(S(=O)(=O)N3CCCC3)cc2s1)c1ccccn1` the figure was -16.1%; with `CC(NC(=O)CSc1nc2ccc(N)cc2s1)c1ccccc1` (centres undefined), -0.6%.
`CCN(CC)C(=S)NC(=O)c1ccc(F)cc1`: the inhibition is -25%.
With `N=c1ccn(Cc2ccc(Cl)c(Cl)c2)cc1` the figure was 79.2% (active); with `O=C1CCC(=O)N1CC1CC2CCC1C2` (centres undefined), 0.2%.
Take `O=C(Nc1ccccc1)C1=C[C@H](c2csc3ccccc23)C[C@H](OCc2ccc(CO)cc2)O1`: the inhibition is -4.6%.
With `Cc1ccc2c(c1)Oc1ccc(NC(=O)CCCl)cc1C(=O)N2` the figure was 0.2%; with `CC(C)c1cc(C(=O)N/N=C/c2c[nH]c3ccccc23)n[nH]1`, -15.2%; with `COc1cccc(NC(=O)CSc2ccc3nnc(-c4ccncc4)n3n2)c1`, 10.7%.
Regarding `Cc1oc(-c2ccc3c(c2)OCCO3)cc1C(=O)O`, the inhibition was 89.2% (active).
Consider `COc1cc(OC)cc(C(=O)O/N=C(\N)c2ccccn2)c1`, for which the inhibition is -12.2%.
With `COc1ccc(N2CCN(Cc3cc4c(cc3Br)OCCO4)CC2)cc1` the figure was -11.3%; with `Cn1c(N)c(C(=O)COC(=O)c2ccc(Cl)c(S(=O)(=O)N3CCCCC3)c2)c(=O)n(C)c1=O`, 64.3% (active); with `CC(=O)c1c(C)nn(CC(O)COc2ccc3ccccc3c2)c1C` (centres undefined), -16.4%.
For the compound `C=CCO/N=C/C1C(=O)CC(C)(C)CC1=O`, the inhibition is -25.9%.
Consider `CN(Cc1ccccc1)c1ncnc2ccc(Br)cc12`, for which the inhibition was 10.2%.
With `O=C(O)c1ccc(Oc2c(C(F)(F)F)oc3cc(O)ccc3c2=O)cc1` the figure was -31.7%.
With `CC(CC(=O)NCCc1ccc(F)cc1)c1ccccc1` (centres undefined) the figure was -24.3%; with `Cc1nn(C)c(Nc2ccc(Br)cc2)c1Br`, 44.9% (active).
With `COc1ccc(/C=C/C(=O)C(C(N)=O)=C2SCCS2)cc1` the figure was -16.2%; with `CN1CCN(CC(=O)Nc2nnc(-c3cccs3)s2)CC1`, -26.2%; with `CCC(=O)NC(=S)Nc1ccccc1C(=O)NC1CCCCC1`, -10.9%.
On to `COc1cc(/C=N/O)ccc1OCc1ccc(Cl)cc1`, for which the inhibition was -6.6%.
For `COc1ccc(/C=C2/SC(=S)N(CCCC(=O)Nc3ccccc3C(=O)O)C2=O)cc1`, the inhibition is 34.1%.
With `COc1ccccc1/C=C/c1ccc2cccc(O)c2n1` the figure was -8.4%.
With `CC(C(=O)NC1CCCC1)N(C(=O)Cn1nnc(-c2ccc(F)cc2)n1)c1ccccc1F` (centres undefined) the figure was 82.7% (active); with `COc1cc(S(=O)(=O)NCc2ccc3c(c2)OCO3)ccc1Cl`, -0.2%.
With `O=c1[nH]c(C2CCN(S(=O)(=O)Cc3ccccc3)CC2)nc2c1nnn2Cc1cccc(Cl)c1` the figure was -7.8%.
As to `CC(C)(C)n1nnnc1C(c1ccc(F)cc1)N(Cc1ccc(F)cc1)Cc1ccco1` (centres undefined), the inhibition was -2.1%.
With `CC1(C)CC(=O)C(Sc2ccc(Br)cc2)=C(O)C1` the figure was -57.7%; with `CC(=O)N(c1ccc(N(C(C)=O)S(=O)(=O)c2cccs2)cc1)S(=O)(=O)c1cccs1`, 3%; with `CCN(CC)C(=S)SCC(=O)Nc1nc(-c2ccccc2)c(-c2ccccc2)o1`, 72.2% (active).
Consider `Cc1c(C)c2c(OCC(=O)N3CCC(C(=O)NCC(C)C)CC3)cc3c(c2oc1=O)CCC(C)(C)O3`, for which the inhibition was -19.1%.
Consider `Cc1ccccc1-c1cn(-c2ccccc2)c(=S)[nH]1`, for which the inhibition is -24.2%.
With `CCOc1ccc(CCNC(=O)CCC(=O)N2CCOc3ccccc32)cc1OCC` the figure was -4.6%; with `Nc1ccc(-c2nc3ccccc3o2)cc1`, 5.8%.
In the case of `Cc1ccc2cc(CCNC(=O)c3cccc([N+](=O)[O-])c3)c(=O)[nH]c2c1`, the inhibition was 26.4%.
With `Cc1cc(Br)c(NC(=O)CCl)c(Br)c1` the figure was 42.9%; with `O=[N+]([O-])c1ccc(Nc2ccccc2)c2nonc12`, -7.4%.
